# Data published in PubChem BioAssay (NCI).
# Compounds without any hit were thinned out: in the full panel of roughly 83,000, 20% have a hit.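 Method: cells in 96-well plates; compound added at one concentration; 48 h incubation; percent growth measured; values under 10 scored active.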 Unmarked numbers belong to inactive results. Activity calls are given as the source filed them.
# How the values were obtained:
# Assay in all cases: NCI-60 one-dose screen, 48 h (100 = growth as untreated, 0 = no growth, -100 = all killed)
# Settings in all cases: 10 µM unless noted
# NCI-H23 lung = test system: NCI-H23 lung
# NCI-H226 lung = test system: NCI-H226 lung
# NCI-H322M lung = test system: NCI-H322M lung
# HOP-62 NSCLC = test system: HOP-62 NSCLC
# NCI-H460 lung = test system: NCI-H460 lung
# 786-0 renal = test system: 786-0 renal
# MDA-MB-231 breast = test system: MDA-MB-231 breast
# SF-268 CNS = test system: SF-268 CNS
# SF-539 CNS = test system: SF-539 CNS
# U251 CNS = test system: U251 CNS
# UACC-62 melanoma = test system: UACC-62 melanoma
# SK-MEL-28 melanoma = test system: SK-MEL-28 melanoma
# SN12C renal = test system: SN12C renal
# UO-31 renal = test system: UO-31 renal
# OVCAR-8 ovarian = test system: OVCAR-8 ovarian
# OVCAR-3 ovarian = test system: OVCAR-3 ovarian
# MDA-MB-435 melanoma = test system: MDA-MB-435 melanoma
# SW-620 colon = test system: SW-620 colon
# MCF7 breast = test system: MCF7 breast
# KM12 colon = test system: KM12 colon
Compound,growth (NCI-H23 lung),growth (NCI-H226 lung),growth (NCI-H322M lung) [%],growth (HOP-62 NSCLC),growth (NCI-H460 lung),growth (786-0 renal),growth (MDA-MB-231 breast) [%],growth (SF-268 CNS),growth (SF-539 CNS),growth (U251 CNS),growth (UACC-62 melanoma),growth (SK-MEL-28 melanoma),growth (SN12C renal),growth (UO-31 renal),growth (OVCAR-8 ovarian),growth (OVCAR-3 ovarian),growth (MDA-MB-435 melanoma),growth (SW-620 colon),growth (MCF7 breast),growth (KM12 colon)
O=C1NC(=O)C(Cc2ccccc2)(Cc2ccccc2)C(=O)N1,111%,105%,111,95.8%,110%,98.6%,98.9,109%,110%,102%,95.1%,97.9%,104%,78.7%,106%,119%,113%,107%,94.8%,105%
CC1(C)N=C(N)N=C(N)N1c1ccc(OCCCCOc2ccc(S(=O)(=O)F)cc2)c(Cl)c1,20%,29.6%,23.2,28.3%,4.24% (active),20.6%,38.3,17.9%,12.2%,12%,17.2%,31.3%,17.4%,67.7%,13.5%,28.4%,16.8%,13%,9.19% (active),9.69% (active)
CCCCCCCC(=O)OCC/C=C/C1OC1C1OC(=O)/C=C\C=C\c2nc(oc2C)/C=C(/C)CCC2OC2C1OC(=O)NC(C)=O (centres undefined),-59.1% (active),-37.5% (active),15.6,-11.6% (active),-51.5% (active),-53.8% (active),,5.33% (active),-34.1% (active),-34.3% (active),-49.6% (active),-15.3% (active),-99.9% (active),2.49% (active),-79.1% (active),5.74% (active),3.24% (active),-65.4% (active),-39.3% (active),-74% (active)
S=P(N1CCCCCC1)(N1CC1)N1CC1,102%,106%,121,94.8%,107%,103%,96.4,96.8%,102%,106%,98.3%,116%,96.2%,104%,100%,112%,109%,108%,94%,105%
O=CN1N=C(c2ccccc2)CC1c1sc(N(CCCl)CCCl)nc1Cl (centres undefined),87.5%,85.1%,82.4,86.9%,106%,104%,77.8,101%,109%,96.5%,67.5%,98.7%,96.1%,71.7%,91%,96.1%,99.2%,105%,90.1%,98.9%
c1cnc2c(c1)ccc1ncccc12,121%,100%,123,103%,108%,105%,108,96.4%,106%,105%,94.6%,205%,95.3%,93.2%,94.4%,90.6%,113%,144%,107%,107%
CCC(CO)NC1CCCCC1 (centres undefined),87.5%,114%,97.2,88.7%,100%,76%,58,86.9%,17.7%,55.1%,91.9%,102%,75.8%,66%,78.9%,100%,74.2%,34.6%,63.4%,54.6%
O=CN1N=C(c2ccc3c(c2)OCO3)CC1c1sc(N(CCCl)CCCl)nc1Cl (centres undefined),101%,95.9%,75.1,93%,105%,87.8%,89.9,93.7%,102%,98.6%,77.5%,101%,94.8%,74.5%,92.9%,95.5%,97.6%,92.9%,88.9%,93.9%
